HT1080 IDH1KD tx: toxicity to HT-1080 IDH1 knockdown cells (counter line) | 360,000 tested, 2% active | AID 686971 | HT-1080 IDH1 knockdown viability, ATP luminescence, 48 h | Potency, µM (highest dose often 46.1 µM), for inactives: at the top dose activity, negative = toxicity, most hits filed as cytotoxic;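 further: potency means the concentration at half of the fitted maximal effect; 0% = DMSO wells and -100% = cell-free medium wells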
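After a 2 h attachment period, IDH1KD HT-1080 cells took pin-transferred compound for 48 h at 37 °C; ATP-based luminescence after 10 min room-temperature reagent incubation reported viability.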
DT40 TDP1 CPT: DT40-hTDP1 cell growth loss with CPT; chicken DT40 Tdp1-/-;hTDP1 cells + 20 nM CPT, ATP luminescence, 48 h; Potency, µM (series often up to 46.2 µM), for inactives: top-dose activity change, negative = growth inhibition, actives largely listed as inhibitors; 420,000 tested, 12% active; AID 686979; further: potency means the concentration at half of the fitted maximal effect; nearly all actives have a fitted effect of over 55% in size
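Cell growth measured by CellTiter-Glo luminescence after a minimum 48 h, 37 C compound exposure with 20 nM CPT in Tdp1-knockout DT40 cells stably expressing hTDP1, seeded 400/well; qHTS titration format.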
HT1080-NT tox: kills 2HG-producing HT-1080-NT fibrosarcoma cells; 360,000 tested, 1.6% active; Potency, µM (top dose mostly 46.1 µM), without a hit: at the top dose activity, negative = less viability, hits mostly cytotoxic; AID 686970; HT-1080-NT fibrosarcoma viability, CellTiter-Glo ATP luminescence, 48 h;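 further: NT is the 2HG producing partner of a matched IDH1 knockdown line; potency means the concentration at half of the fitted maximal effect; 0% = DMSO-treated cells and -100% = media-only wells without cells; nearly all actives have a fitted effect of over 55% in size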
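HT-1080-NT; 750 cells/well; 5% FBS RPMI; 48 h compound, 37 degrees C; CellTiter-Glo luminescence; curve fitting and curve-class assignment.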
IL-1B inflam inh: inflammasome signaling inhibition, IL-1 beta readout | THP-1 LPS/ATP IL-1B secretion, AlphaLISA, 16 h; hits give low values | 360,000 tested, 4.7% active | activity change, % at 57.5 µM; in the data active means activity change below about -50%; inconclusive means mostly about -30% to -49%
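THP-1 cells pretreated 1 hr with compounds (up to 57.5 uM final), then stimulated with LPS (250 ng/mL final) plus ATP (1.25 mM final); secreted IL-1B measured by AlphaLISA after 16 hr, decreased signal indicating inhibition.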
TDP1 cell noCPT: qHTS for Inhibitors of human tyrosyl-DNA phosphodiesterase 1 (TDP1): qHTS in cells in absence of CPT; Potency, µM (top dose mostly 46.2 µM), for the others: top-dose activity change, negative = growth inhibition, most hits filed as inhibitors; 420,000 tested, 15% active; DT40 Tdp1-/- hTDP1 cells, no CPT, ATP luminescence, 48 h; AID 686978, 2013; further: potency means the concentration at half of the fitted maximal effect; nearly all actives have a fitted effect of over 55% in size
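Readout: luminescence from CellTiter-Glo after 30 min in the dark at RT. Cells: DT40 Tdp1-/- with stable hTDP1, 400/well. Exposure: compounds alone, ≥48 hr, 37 °C.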
* = called active by the depositor; ? = inconclusive; / = not tested or not shown; [ ] = another dose, or the depositor's remark. Rows were chosen to be rich in hits. Some 19% of all compounds tested hit in one or more screens of this group. Unless noted, the call rests on the fitted dose curve; in most records, active means well fitted curve in the direction sought with a large enough effect; inconclusive means small, poorly fitted or top-dose-only effect, or another doubt; inactive means no such curve, though single readings can be large; an effect the other way counts as inactive or inconclusive. Unless noted, on the % scale 0 is the no-effect control and ±100 the full control effect.

SMILES	HT1080 IDH1KD tx	DT40 TDP1 CPT	HT1080-NT tox	IL-1B inflam inh	TDP1 cell noCPT
COc1ccccc1CN1CC(C(=O)NCc2cc(F)ccc2C)CCC1=O (stereo unspecified)	2%	-5%	-2%	24	1%
C1CCN(CC2CCCCN2)CC1 (stereo unspecified)	4%	-12%	1%	4	12%
CC(=O)Nc1ccc(CN(C)c2c(C)nc3ccc(C(=O)NCCCN4CCCC4=O)cn23)cc1	10%	-15%	21%	0	-3%
C[C@H](c1ccccc1)N1C[C@H](COCc2ccccc2)Oc2cc(N3CC[C@H](O)C3)ccc2S1(=O)=O	?	?	?	-5	?
COc1ccc(N2C(=O)C(CC(=O)Nc3ccccc3)N(CCc3ccc(OC)c(OC)c3)C2=O)cc1 (stereo unspecified)	8%	-15%	-1%	22	-24%
Cc1cc(=O)oc(C)c1C(=O)NCCCN1CCN(c2ccccc2F)CC1	?	-17%	-11%[9.24 µM]	0	-23%
CCCCCCn1c(=O)n2n(c1=O)C[C@]1(OC(=O)NCc3ccccc3)CN(S(=O)(=O)c3ccc(C)cc3)C[C@]1(O)C2	-26%	?	-22%	-24	15µM*
CC(C)n1c(O)c(N=Nc2ccc(Cl)nn2)c2ccccc21	4%	?	-3%	17	?
N#C/C(=C\c1cccnc1)c1ccc([N+](=O)[O-])cc1	-3%	?	-5%	-21	?
CCN(C(=O)Cn1c(=O)n(Cc2ccc3c(c2)OCO3)c(=O)c2ccc(C(=O)NC3CCCCC3)cc21)c1cccc(C)c1	/	15µM*	/	/	16µM*
CCCCc1c(-c2ccccc2OC)ncn1CCc1ccccc1Cl	?	7.3µM*	?	-62*	15µM*
CCC(NC(=O)COC(=O)C1CC2CCCC(C1)C2=O)c1ccc(Br)cc1 (stereo unspecified)	17%	-5%	15%	0	-19%
O=C(Nc1ccc(-c2ccco2)cc1)C1CCCN(Cc2ccco2)C1 (stereo unspecified)	1%	?	-13%	-13	?
CCCCNC(=O)c1ccc2nc(CC)c(N(C)Cc3ccc(OC)cc3)n2c1	0%	16µM*	1%	-10	?
Cc1cccc(N2CCN(c3nc4ccccc4n4cnnc34)CC2)c1C	-1%	26µM*	1%	6	?
CCOc1cc(C(=S)N2CCC(O)CC2)ccc1OS(=O)(=O)c1ccc(Br)cc1	-3%	?	?	-82*	18µM*
Cc1ccnc2c1ccc1cccnc12	?	1µM*	?	-86*	0.58µM*
CN([C@@H](C(=O)OC(C)(C)C)c1ccccc1)S(=O)(=O)c1cccc(S(=O)(=O)N(C)[C@@H](C(=O)OC(C)(C)C)c2ccccc2)c1	13%	13µM*	5%	17	?
Cc1nc(SC2CC(=O)N(c3ccccc3)C2=O)n[nH]1 (stereo unspecified)	12%	1.5µM*	17%	-23	5.2µM*
CCOC(=O)C1CSC(CC(=O)Nc2ccc(Cl)cc2)C(=O)N1 (stereo unspecified)	-10%	-1%	-12%	3	-16%
CC(C)(CNC(=O)c1cnn(-c2ncc3c(n2)-c2ccccc2CCC3)c1C1CC1)N1CCOCC1	/	-2%[9.04 µM]	/	/	-5%
COc1cc(Nc2nc3c(S(=O)(=O)c4cccc(Cl)c4)nnn3c3ccsc23)cc(OC)c1	/	9.2µM*	/	/	7.3µM*
C[C@H]1CN([C@@H](C)CO)C(=O)CCCn2nncc2CO[C@@H]1CN(C)Cc1ccc(Cl)c(Cl)c1	6%	?	8%	9	?
CCS(=O)(=O)Nc1cc(-c2cn3ccc(C)cc3n2)ccc1C	/	?	/	/	21µM*
CC(C)=C1C2CCC1C(C(=O)Nc1sc(C)c(-c3ccc(C(C)C)cc3)c1C(N)=O)C2C(=O)O (stereo unspecified)	16µM*	16µM*	?	-28	16µM*
SMILES	HT1080 IDH1KD tx	DT40 TDP1 CPT	HT1080-NT tox	IL-1B inflam inh	TDP1 cell noCPT
O=C(Nc1ccc(NC(=O)c2ccc3c(c2)OCCO3)cc1)c1ccccc1	?	?	16µM*	30	-4%
CCCCCCN1C=C/C(=C\C=C(C#N)C#N)c2ccccc21	-15%	?	-3%	20	23µM*
CCOC(=O)c1sc(NC(=O)CN2CCN(c3ccccc3)CC2)nc1C	-7%	7%	-12%	3	?
COc1cc(CNCCSc2nnnn2C)cc(Br)c1OCc1ccccc1F	-17%	-26%	-20%	-2	?
CC(=Nc1ccccc1)C1=C(O)C(Cc2ccc(O)cc2)NC1=O (stereo unspecified)	?	0.018µM*	0.58µM*	31	0.0082µM*
CCCCN(C)Cc1cc(=O)oc2cc3c(cc12)CCCC3	-4%	?	-14%	-4	?
Cc1ccc(CN(c2ccc(C(=O)NCc3ccccn3)cc2)S(C)(=O)=O)cc1	4%	4%	14%	-11	0%
O=C(Nc1ccc2oc(-c3cccnc3)nc2c1)c1ccc(Br)cc1	/	-20%	/	/	-19%
CCOCCCN(C)C1CCN(C(=O)c2oc3ccccc3c2NC(=O)Cc2ccc(F)cc2)CC1	-1%	-21%	-28%	-15	-1%
CCOc1ccc(OCc2nnc(SCC(=O)NC3CCS(=O)(=O)C3)n2-c2ccc(Cl)cc2)cc1 (stereo unspecified)	-5%	-23%	2%	16	13%
CCc1ccc2[nH]c(=O)c(CN(CCN(CC)CC)C(=O)NC3CCCCC3)cc2c1	?	15µM*	16µM*	-56*	26µM*
Cc1ccc(-n2c(N)c(C(=O)NCc3ccco3)sc2=S)cc1	-17%	?	-14%	-58*	-29%
O=C1CCSc2ccc(Cl)cc2N1Cc1ccc(Cl)cc1	-4%[9.24 µM]	?	-25%	?	29µM*
CCOC(=O)COc1c(OC)cc(Cl)cc1C1NC(=O)NC(C)=C1C(C)=O (stereo unspecified)	-4%	-18%	19%	-6	-3%
O=S1(=O)CC(O)C(Nc2ccccc2Cl)C1 (stereo unspecified)	8%	1%	8%	8	4%
Cc1cc(C)c2c(N)c(C(=O)N3CCCCCC3)sc2n1	2%	15µM*	8%	-17	-24%
Cc1ccc(NC(=O)CC2SC(=O)N(c3ccccc3)C2=O)cc1 (stereo unspecified)	0%	9.2µM*	0%	29	7.3µM*
Cc1ccc(CN2CCC(c3cc(-c4cccs4)n[nH]3)CC2)cc1	?	?	?	-86*	?
CCCOc1ccccc1C(=O)Nc1ccc(S(=O)(=O)N2CCN(C)CC2)cc1	-9%	18µM*	-19%	-16	16µM*
COc1ccc(-c2c(C#Cc3ccsc3)c3cc(-c4ccc5[nH]ccc5c4)ccc3n2C)cc1	1%	-23%	-2%	1	?
O=C(Nc1ccc(F)cc1)Nc1nnc(Cc2ccccc2F)s1	-12%	16µM*	-16%	5	13µM*

High-throughput results: PubChem, National Center for Advancing Translational Sciences (NCATS)
